# Screens from PubChem BioAssay.
# The list is not random: actives were taken first. Their share in the collection is about 19%.
# IL-1B inflam inh = inflammasome signaling inhibition, IL-1 beta readout; THP-1 LPS/ATP IL-1B secretion, AlphaLISA, 16 h; stronger effect = lower value; AID 743279; 4.7% of 360,000 active; activity change, % at 57.5 µM; in the data active = activity change below about -50%; inconclusive = mostly about -30% to -49%
#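 THP-1 cells pretreated 1 hr with compounds (up to 57.5 uM final), then stimulated with LPS (250 ng/mL final) plus ATP (1.25 mM final); secreted IL-1B measured by AlphaLISA after 16 hr, decreased signal indicating inhibition.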
# TDP1 cell noCPT = qHTS for Inhibitors of human tyrosyl-DNA phosphodiesterase 1 (TDP1): qHTS in cells in absence of CPT; 15% of 420,000 active; AID 686978, 2013; DT40 Tdp1-/- hTDP1 cells, no CPT, ATP luminescence, 48 h; Potency, µM (top dose mostly 46.2 µM), without a hit: at the top dose activity change, negative = growth inhibition, hits mostly inhibitors; also: potency is read from the fitted curve at half-maximal effect; nearly all actives have a fitted effect of over 55% in size
#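 Readout: luminescence from CellTiter-Glo after 30 min in the dark at RT. Cells: DT40 Tdp1-/- with stable hTDP1, 400/well. Exposure: compounds alone, ≥48 hr, 37 °C.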
# HT1080 IDH1KD tx = kills HT-1080 cells with IDH1 knockdown | 2% of 360,000 active | Potency, µM (series often up to 46.1 µM), for the others: at the top dose activity, negative = toxicity, usual class: cytotoxic | HT-1080 IDH1 knockdown viability, ATP luminescence, 48 h;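 also: potency is read from the fitted curve at half-maximal effect; 0% = DMSO wells and -100% = cell-free medium wells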
#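 Cytotoxicity counter-line: IDH1KD HT-1080, 48 h, CellTiter-Glo. Curves classed by r2, magnitude and activity.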
# TDP1 cell CPT = growth inhibition of DT40 Tdp1-/-;hTDP1 cells with camptothecin (screen for TDP1 inhibitors); chicken DT40 Tdp1-/-;hTDP1 cells + 20 nM CPT, ATP luminescence, 48 h; Potency, µM (top dose mostly 46.2 µM), for the others: at the top dose activity change, negative = growth inhibition, actives largely listed as inhibitors; 12% of 420,000 active; AID 686979; also: potency is read from the fitted curve at half-maximal effect; nearly all actives have a fitted effect of over 55% in size
#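 Cell growth measured by CellTiter-Glo luminescence after a minimum 48 h, 37 C compound exposure with 20 nM CPT in Tdp1-knockout DT40 cells stably expressing hTDP1, seeded 400/well; qHTS titration format.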
# HT1080NT lethal = kills 2HG-producing HT-1080-NT fibrosarcoma cells; 1.6% of 360,000 active; Potency, µM (doses to about 46.1 µM), for inactives: at the highest dose activity, negative = less viability, actives largely listed as cytotoxic; HT-1080-NT fibrosarcoma viability, CellTiter-Glo ATP luminescence, 48 h;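 also: NT is the 2HG producing partner of a matched IDH1 knockdown line; potency is read from the fitted curve at half-maximal effect; 0% = DMSO-treated cells and -100% = media-only wells without cells; nearly all actives have a fitted effect of over 55% in size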
#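 Fibrosarcoma NT cells, 750 per well in 5% FBS RPMI, were exposed to compound for 48 hours. Viability: CellTiter-Glo luminescence.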
# * marks the source's active call; other numbers are inactive results; ? = inconclusive; / = not tested or not shown; ! = not active in a repeat; [ ] = another dose, or the depositor's remark. Unless noted, calls follow the shape of the dose curve; as a rule, active = well fitted curve in the direction sought with a large enough effect; inconclusive = small, poorly fitted or top-dose-only effect, or another doubt; inactive = no such curve, though single readings can be large; an effect the other way counts as inactive or inconclusive. Unless noted, % is scaled to controls: 0 for no effect and ±100 for the full control effect.
SMILES,IL-1B inflam inh,TDP1 cell noCPT,HT1080 IDH1KD tx,TDP1 cell CPT,HT1080NT lethal
O=C(c1ccc(CSc2nc3ccncc3n2Cc2ccccc2)cc1)N1CCCCCC1,/,16.4µM*,/,9.2µM*,/
CC12CCC(C(=O)Nc3cc(Cl)ccc3Cl)(C(Br)C1=O)C2(C)C (centres undefined),236.8,?,-2.3%,-0.5%,2.9%
CC(C)(C)c1cnnn1-c1ccc(C=O)cc1,12.9,-6.1%,?,-20.3%,-4.8%[9.24 µM]
CCN(CC)CCC(=O)Nc1cccc2c1C(=O)c1ccccc1C2=O,/,10.3µM*,14.6µM*,11.6µM*,18.4µM*
O=C(/C=C/NNC(=O)c1ccccc1)c1ccc([N+](=O)[O-])cc1,129.0,9.2µM*,?,6.51µM*,?
O=C(Cn1c(=O)c2sccc2n(Cc2cccc([N+](=O)[O-])c2)c1=O)NCCc1ccccc1,-10.4,?,?,?,-11.6%
CCC(=O)N(Cc1ccc(S(N)(=O)=O)cc1)C1CC(=O)N(c2ccc(OC)cc2)C1=O (centres undefined),11.3,-2.5%,15.9%,-6.4%,7.7%
O=C(NCCc1c[nH]c2ccccc12)c1cnccn1,17.2,-13.5%,1.7%,-12.7%,2.5%
COC(=O)c1cn(NC(=O)c2cc([N+](=O)[O-])ccc2F)c(=O)c2ccccc12,-93.0*,4.61µM*,9.2µM*,3.26µM*,?
COCC(C)NC(=O)C1=CC(c2ccc3c(c2)OCO3)=NS(=O)(=O)N1C (centres undefined),/,-5.6%,/,15.6%,/
CC1CC(C)CN(C(=O)CSc2nnc(N)s2)C1 (centres undefined),-9.5,13.3%,1.2%,14.0%,23.7%
CC(C)Cc1ccc(CN2CCCC(NC(=O)c3cccc(-n4cnnc4)c3)C2)cc1 (centres undefined),-50.6*,23.1µM*,?,20.6µM*,?
Cc1cc(C)nc(N/C(=N\S(=O)(=O)Cc2ccccc2)Nc2ccc(F)c(Cl)c2)n1,3.7,25.9µM*,10.9%,18.4µM*,4.1%
Cc1ccc(-n2[nH]c3c4c(ccc3c2=O)C(=O)c2ccccc2C4=O)cc1,-3.9,-20.9%,20.3%,-7.8%,23.9%
COC(=O)c1ccc2nc(-c3ccc(C)cc3)c(CC3CCCCC3)n2c1,9.1,16.4µM*,-4.4%,20.6µM*,-17.0%
COc1ccc(NC(=O)COc2ccc(-c3nn(C)c(=O)c4ccccc34)cc2)cc1,-15.3,?,?,?,-14.3%
C/C(CC(=O)Nc1ccc(N(C)C)cc1)=N\NC(=O)c1ccccn1,-15.0,14.6µM*,-2.2%,?,-4.9%
Cc1ccc(OCC(=O)N/N=C/c2cccc3cccnc23)cc1,98.8,25.9µM*,?,23.1µM*,-21.8%
CCN(CCC(=O)O)c1ccc(/C=C/c2ccnc3ccccc23)cc1,/,?,/,2.3%,/
CC(=O)N1CCN(c2ccc(NC(=O)c3ccc(Br)o3)cc2Cl)CC1,?,25.9µM*,-1.5%,16.4µM*,3.8%
COc1ccc(OCC(=O)Nc2cc(-c3nn(C)c(=O)c4ccccc34)ccc2OC)cc1,-2.2,16.4µM*,-19.1%,16.4µM*,-13.4%
Cc1ccccc1NC(=O)CSc1nnc(C)c(=O)[nH]1,-7.3,-11.8%,-11.9%,10.6%,4.1%
COc1ccc(OC)c(Nc2ncc3c(n2)CCN(Cc2cc(OC)c(OC)c(OC)c2)C3)c1,/,7.31µM*,/,5.8µM*,/
COc1ccccc1Cn1c(C)c(C(=O)NCc2cccc(C)c2)sc1=O,?,-13.8%,-10.3%,?,-10.9%
CCOC(=O)C1=CN(Cc2cccc(Br)c2)S(=O)(=O)N(CC)C1C (centres undefined),-20.3,?,-1.4%,?,-4.7%
SMILES,IL-1B inflam inh,TDP1 cell noCPT,HT1080 IDH1KD tx,TDP1 cell CPT,HT1080NT lethal
CCCC1NC(=O)c2cccnc2-n2c1nc1ccc(Br)cc1c2=O (centres undefined),-17.4,?,9.8%,-7.9%,12.5%
COc1ccc(C)cc1S(=O)(=O)N(CC(=O)NCc1ccc(Cl)cc1)Cc1ccccc1,-61.3*,?,?,20.6µM*,?
NC(=O)CC(NC(=O)c1ccc(Br)cc1)c1ccc(N2CCN(c3ccc(F)cc3)CC2)c([N+](=O)[O-])c1 (centres undefined),-10.2,23.1µM*,-8.9%,25.9µM*,-12.1%
Clc1ccc(-c2csc(-c3cccnc3)n2)s1,-4.0,-18.6%,12.4%,1.6%,28.6%
Cc1ccccc1C(=O)N1CCN(c2ccc(NC(=O)c3ccc4c(c3)OCO4)cc2)CC1,-131.5*,13µM*,?,13µM*,?
O=C(O)/C=C/C(=O)Nc1cccc(C(F)(F)F)c1,-13.0,-6.2%,-4.3%,0.5%,-6.0%
CCc1ccc2nc(SCC(=O)N3CC(=O)Nc4ccccc43)c(C#N)cc2c1,55.9,16.4µM*,5.8µM*,?,?
Cc1ccccc1Cn1c2ccccc2c2cnn(CC(=O)NC3CCC(C)CC3)c(=O)c21 (centres undefined),/,18.4µM*,/,18.4µM*,/
O=C(CN1CCN(c2ccccc2)CC1)N1CCN(c2ccccc2)CC1,8.0,?,1.1%,?,-2.4%
COc1cccc(CNC(=O)CSc2ccc(-c3cccs3)nn2)c1,-12.3,-11.7%,20.9%,-0.1%,16.5%
O=C1OC(c2ccccc2)=N/C1=C/c1cccc(OC(=O)c2cccs2)c1,-52.4*,-29.6%,13.1%,-2.6%,0.6%
COc1ccc(N(Cc2ccccc2)C(=O)c2nc(SC)ncc2Cl)cc1,/,5.17µM*,/,10.3µM*,/
O=C(Nc1cccc(-c2cccc(Cl)c2)c1)C1CCN(CC2CCOC2)CC1 (centres undefined),-25.1,?,?,?,18.4µM*
CCOC(=O)c1c(C)[nH]c(C(=O)OCC(=O)Nc2sc(C(=O)N(C)C)c(C)c2C(=O)OCC)c1C,-51.3*,23.1µM*,-0.7%,?,-11.4%
O=C(COCc1cc(-c2ccc3c(c2)OCO3)on1)N1CCN(c2cccc(C(F)(F)F)c2)CC1,-9.6,23.1µM*!,?,13µM*,?
O=C(O)c1ccc(Nc2ncnc3scc(-c4ccccc4)c23)cc1,13.2,4.11µM*,-1.8%,2.59µM*,-2.6%
COCCN(C(=O)COC(=O)c1ccc(-c2ccccc2)cc1)c1c(N)n(Cc2ccccc2)c(=O)[nH]c1=O,?,?,-0.4%,?,0.9%
